# Bioassay records deposited in PubChem BioAssay by National Center for Advancing Translational Sciences (NCATS).
# Rows were chosen to be rich in hits. Some 19% of all compounds tested hit in one or more screens of this group.
# SARS PLP yeast: SARS-CoV PLP inhibition in yeast; S. cerevisiae expressing SARS-CoV PLpro, growth rescue; Potency, µM (top dose mostly 32.9 µM), for inactives: at the highest dose activity, positive = growth rescue, most hits filed as activators; 0.19% of 330,000 active; calls by dose curve; also: potency is read from the fitted curve at half-maximal effect; 0% is about no effect; nearly all actives have a fitted effect of over 55% in size
# Pf growth 48h: P. falciparum growth inhibition at 48 hours (one generation); AID 504832; P. falciparum luciferase growth in erythrocytes, 48 h; 5.9% of 310,000 active; Potency, µM (titrated, usually from 28.7 µM), for inactives: at the highest dose activity change, negative = inhibition, hits mostly inhibitors; also: potency is read from the fitted curve at half-maximal effect; % is scaled to controls: 0 for no effect and ±100 for the full control effect
#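 Growth was read as firefly luciferase luminescence after a 48 h, 37 C, 5% CO2 exposure of compounds to reporter-bearing P. falciparum cultures (0.1% parasitemia, 2% hematocrit final) in Albumax-supplemented RPMI 1640.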
# Shiga toxin inh: blocks Shiga toxin action in Vero cells; Vero cells, Shiga toxin protein synthesis inhibition reporter; inhibition, % at 38.7 µM; 9.2% of 290,000 active; AID 2315; in the data active = inhibition mostly above about 28%, no sharp cut-off; inactive = mostly below about 43%; also: 0% is about no effect
# CHX counter: affects cycloheximide protein synthesis inhibition readout, counter-screen; cell reporter, cycloheximide protein synthesis inhibition counterscreen; max response, %; 12% of 300,000 active; AID 2314; in the data active = max response mostly above about 13%, no sharp cut-off; inactive = mostly below about 14%; also: read at 38.3 µM for the half of the compounds with a filed dose; 0% is about no effect
# Pf growth 96h: inhibits malaria parasite growth, 96 h. P. falciparum luciferase reporter growth, 96 h. Potency, µM (top dose mostly 28.7 µM), for the others: at the top dose activity change, negative = inhibition, usual class: inhibitors. 6.9% of 320,000 active; also: potency is read from the fitted curve at half-maximal effect; % is scaled to controls: 0 for no effect and ±100 for the full control effect
#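 Erythrocytes infected with luciferase-expressing P. falciparum were dispensed at 2% hematocrit and 0.05% parasitemia (final), then incubated with compounds 96 hours at 37 C in 5% CO2. Luminescence after detection reagent addition reported growth.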
# AMA1-RON2 inh: inhibitors of Plasmodium falciparum AMA1-RON2 interaction | AlphaScreen AMA1-biotinylated RON2 peptide binding | Potency, µM (titrated, usually from 58.2 µM), for the others: at the top dose activity change, negative = inhibition, actives largely listed as inhibitors | 0.2% of 360,000 active;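 also: potency is read from the fitted curve at half-maximal effect; 0% = vehicle wells and -100% = peptide control; nearly all actives have a fitted effect of over 45% in size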
#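 AMA1 (3D7) with his tag at 25 nM final met compounds first, then biotinylated RON2 peptide at 25 nM; detection used donor plus acceptor beads, 10 µg/mL apiece, read by AlphaScreen after 30 min at room temperature.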
# * hit, by the source's call; ? = inconclusive; · = not tested or not shown; + = active, no number; [ ] = remark or other dose. Unless noted, calls follow the shape of the dose curve; as a rule, active = well fitted curve in the direction sought with a large enough effect; inconclusive = small, poorly fitted or top-dose-only effect, or another doubt; inactive = no such curve, though single readings can be large; an effect the other way counts as inactive or inconclusive.
SMILES,SARS PLP yeast,Pf growth 48h,Shiga toxin inh,CHX counter,Pf growth 96h,AMA1-RON2 inh
COc1ccc([N+](=O)[O-])cc1NC(=O)Cc1ccc(C)cc1,-11%,0%,-6,5,?,-4%
O=[N+]([O-])c1ccc(N=Nc2ncc[nH]2)cc1,-11%,?,45,16*,32%,14%
O=C(CSc1nnc(-c2ccc(O)cc2)n1Cc1ccco1)N1CCc2ccccc2C1,5%,?,49,-4,2%[5.75 µM],-17%
CCN(CC)S(=O)(=O)c1ccc(/C=C/C(=O)N(c2ccccn2)C2CCCCC2)cc1,3%,-5%,3,0,4.7µM*,-14%
c1ccc2nc3ccccc3cc2c1,·,·,47*,40*,·,·
COCCCNC(=S)N/N=C/c1ccccc1O,1%,?,52*,44*,?,0%
CCOc1ccc(CCNC(=O)CCCn2nc(C)c3c(C)n(-c4ccccc4)nc3c2=O)cc1,15%,-10%,14,1,13µM*,3%
O=C(Nc1ccccc1C(=O)Nc1nccs1)c1ccccc1,·,·,·,·,·,99%
O=C(/C=C/c1ccc2c(c1)OCO2)c1ccc[nH]1,-22%,208%,+,79*,276%,-21%
COCc1ccc(C(=O)N(C)C2CCCN(Cc3ccccc3F)C2)o1 (stereo not drawn),1%,?,-2,3,2.9µM*,-3%
COCc1cccc(-c2csc(C(C)(O)c3cccc(F)c3)n2)c1 (stereo not drawn),·,·,·,·,·,10%
COCCOC(=O)c1c(C)oc2ccc(OCc3ccccc3)cc12,-11%,-9%,-5,-4,-22%,67%
